Compound activity from PubChem BioAssay.
The sample as a whole holds a higher share of hits than the screen did.
Pf Dd2 inh = qHTS Primary assay for Inhibitors of Plasmodium falciparum Dd2 growth in vitro; AID 1347417, 2020; P. falciparum Dd2 growth, SYBR Green, 72 h; Potency, µM (titrated, usually from 28.9 µM), inactives show at the top dose activity, negative = inhibition, hits mostly inhibitors; hit rate 4.3% among 120,000; active means well fitted inhibition curve with a large enough effect;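 further: plate controls were DMSO vehicle for no effect and reference drug for full effect; nearly all actives have a fitted effect of over 65% in size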
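Readout: SYBR Green fluorescence, 485 nm excitation, 535 nm emission, after ~16 h lysis at 37C. Before that, Dd2-infected red cells (2.5% hematocrit) grew 72 h with compound, 29 uM top final concentration.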
Starred values were filed as active, the others as inactive; [ ] = dose if it differs, or a comment. Potency means the concentration at half of the fitted maximal effect.

For Cc1cc(C(=O)NC2CC(C)(C)Cc3nc(N4CCOCC4)ncc32)nn1C (configuration not stated) the results were Pf Dd2 inh -11.6%.
Screening O=C(NCc1cccnc1)[C@@H]1C[C@@H](O)CN1C1CCN(C(=O)c2cccs2)CC1 returned Pf Dd2 inh 15.6%.
`CCc1nc2c(c(-c3ccc(Cl)cc3)n1)CCN(Cc1cc(C)on1)CC2` gave Pf Dd2 inh inactive.
For CC1(C(=O)O)CCN(C(=O)c2ccc3c(c2)OCO3)CC1 the results were Pf Dd2 inh -8.1%.
`COc1ccccc1OCCNC(=O)CCC[C@H]1NC[C@@H]2C[C@H]1CN(Cc1ccccc1)C2` gave Pf Dd2 inh -31.0%.
For CCOC(=O)c1cc(-c2ccccc2)n(CCC(=O)NCc2ccccc2Cl)c1C the results were Pf Dd2 inh inactive.
Screening O=C(Cn1nc2n(c1=O)CCCCC2)Nc1ccccc1 returned Pf Dd2 inh 11.8%.
For O=C(Nc1ccc(Cl)cc1)N1CCC2(C1)C(=O)N(CCc1ccccc1)c1ccccc12 (configuration not stated) the results were Pf Dd2 inh 4.47µM*.
Screening CC(=O)c1cccc(-n2c(=O)c3c4c(sc3n(CC(=O)Nc3ccccc3F)c2=O)CN(C(C)=O)CC4)c1 returned Pf Dd2 inh 17.1%.
`COc1cc(-c2nc(CN3CCSCC3)c(C)o2)ccc1F` gave Pf Dd2 inh -13.1%.
For CCC(=O)N1CCc2cc(Br)cc(S(=O)(=O)NCCc3ccccc3)c21 the results were Pf Dd2 inh -24.3%.
`Cc1ccc(Nc2c(-c3ccc(N4CCOCC4)cc3)nc3ccc(Cl)cn23)cc1` gave Pf Dd2 inh 47.1%.
For O=C1[C@@H]2C[C@@H](CN2Cc2nccs2)Oc2ccccc2N1CC1CC1 the results were Pf Dd2 inh inactive.
`COc1ccc(Cn2ccc3nc(C)c(C(=O)Nc4ccc(F)cc4)cc3c2=O)cc1` gave Pf Dd2 inh 5.8%.
Screening COc1ccc2sc(N(Cc3cccnc3)C(=O)c3ccc4c(c3)OCCO4)nc2c1 returned Pf Dd2 inh 7.08µM*.
`Cc1cc(Cl)ccc1-c1ccccc1C=O` gave Pf Dd2 inh -25.7%[44.1 µM].
Cc1ccc(N2CCN(c3cc(C)nc4c(-c5ccc(Cl)cc5)c(C)nn34)CC2C)cc1 (configuration not stated) was read as Pf Dd2 inh inactive.
`CCc1ccc(C2CC(=O)c3c([nH]c(C(=O)OCCOc4ccccc4)c3C)C2)cc1` (configuration not stated) gave Pf Dd2 inh 5.01µM*.
CCOc1ccc(NC(=O)c2cc3cc4cc(OC)ccc4nc3s2)cc1 was read as Pf Dd2 inh -2.2%.
Screening COCCN1Cc2ccc(NCC(C)C)nc2C(C)(C(=O)NCc2cccnc2)C1 (configuration not stated) returned Pf Dd2 inh -17.1%[44.1 µM].
For COCCCn1c(C)cc(C(=O)N2CC(COC)C3(CCNCC3)C2)c1C (configuration not stated) the results were Pf Dd2 inh 34.2%.
CN(C)C(=O)CN1CCCC(N2CCN(c3cccc(C(F)(F)F)c3)CC2)C1 (configuration not stated) was read as Pf Dd2 inh -9.1%.
`CCCCN(C)C(=O)c1csc(N2CCN(c3ccccc3)CC2)n1` gave Pf Dd2 inh 11.2µM*.
`COc1ccc(CNC(=O)[C@H]2CNC[C@H](C(=O)N3CCCC3)C2)c(F)c1F` gave Pf Dd2 inh 21.9%.
For CCOc1ccc(CNC(=O)c2nn(-c3ccc(OC)cc3)c(=O)c3c2c2ccccc2n3C)cc1 the results were Pf Dd2 inh 50.0%.
`CCOC(=O)c1c(C)[nH]c(C)c1S(=O)(=O)N1CCCC(C(=O)Nc2cccc(C)n2)C1` (configuration not stated) gave Pf Dd2 inh -5.4%.
Screening CCCCn1c(NCc2cc(Cl)ccc2O)nc2ccccc21 returned Pf Dd2 inh 3.16µM*.
Screening Cc1onc(-c2cnn(C)c2NCCc2ccccc2)c1C(=O)N1CCCC(C(N)=O)C1 (configuration not stated) returned Pf Dd2 inh -16.8%[44.1 µM].
CN1C(=O)C(c2ccccc2)CC12CCN(C(=O)c1ccccc1F)CC2 (configuration not stated) was read as Pf Dd2 inh 3.5%.
`Cc1noc(C)c1-c1cccc(CCOc2cnc3c(ccn3CC(=O)O)c2)c1` gave Pf Dd2 inh inactive.
`O=C(NCCc1ccccc1)c1ccc(CSc2nc3ccncc3n2Cc2cccc(F)c2)cc1` gave Pf Dd2 inh 4.47µM*.
For Cc1ccccc1-c1noc(CCC(=O)N2CCC3(CCCNC3)C2)n1 (configuration not stated) the results were Pf Dd2 inh -24.5%.
For N#Cc1cccc(-c2cn3c(n2)N(C(=O)c2ccco2)CCC3)c1 the results were Pf Dd2 inh -17.3%.
For O=C(c1coc2ccccc12)N1CCN(Cc2cnc[nH]2)CC(O)C1 (configuration not stated) the results were Pf Dd2 inh -2.2%.
For COCCn1cc(CN(C)CCc2c(C)noc2C)ccc1=O the results were Pf Dd2 inh 11.6%.
`CNC(=O)[C@@H]1CNC[C@H]1c1n[nH]c(C)n1` gave Pf Dd2 inh -18.8%.
